Laboratory results taken from PubChem BioAssay (Tox21).
Unmarked numbers belong to inactive results. Active and inactive are the calls of the source. Calls come from the whole dose curve; as a rule, active = well fitted activation curve with a large enough effect in the repeat runs; inconclusive = weak or mixed curves; inactive = flat fitted curve, though single readings scatter.

Experiment: A CellTox Green Cytotoxicity Assay to monitor cytotoxicity in HEK293 cells - 0 hour (AID 1224869); note: nearly all actives have a fitted effect of over 50% in size
Settings: CellTox Green fluorescence; series mostly up to 76.8 µM; cytotoxicity: at the top concentration
From the text: National Center for Advancing Translational Sciences [NCATS]
NIH Chemical Genomics Center [NCGC]
U.S. Environmental Protection Agency [EPA]
National Institutes of Environmental Health Sciences [NIEHS]
National Toxicology Program [NTP]
Cell-based models are critical for drug discovery. Determining the natural cytotoxic effects resulting from test compounds is an essential research activity. A CellTox Green Cytotoxicity Assay to monitor cytotoxicity in real time of continues cell culture during 40 hours of the compound treatment was used to screen Tox21 10K library compounds in Hek293 cells. CellTox Green Cytotoxicity Assay is a nonlytic, homogeneous, biofluorescent method to measure cytotoxicity in cell culture after experimental manipulation. The assay system uses a proprietary asymmetric cyanine dye that is excluded from viable cells but preferentially stains the dead cell's DNA. […] Viable cells produce no appreciable increases in fluorescence. Therefore, the fluorescence signal produced by the binding interaction with dead cell DNA is proportional to cytotoxicity.
The mixture of Hek293 cell suspension and reagents were dispensed at 600cells/6 ul/well in 1536-well tissue culture treated black solid bottom plates using a Multidrop dispenser. After the assay plates were incubated at a 37 C/5% CO2 incubator for 5 hours, 23 nL of compounds dissolved in DMSO, positive and negative controls was transferred to the assay plate by a pintool work station. The plates were incubated at 37 C for 40 hours. The fluorescence intensity were measured at 0h, 8h, 16h, 24h, 32h and 40h time points using ViewLux plate reader during compound treatment.
% is set by controls: 0 for no effect and ±100 for the full control effect.

| SMILES | cytotoxicity | Potency |
| --- | --- | --- |
| O=C1Nc2ccc(Cl)cc2[C@@](C#CC2CC2)(C(F)(F)F)O1 | 4.49% [at 35.3 µM] |  |
| CC(C)(C)c1cc(CCC(=O)NCCCCCCNC(=O)CCc2cc(C(C)(C)C)c(O)c(C(C)(C)C)c2)cc(C(C)(C)C)c1O | 0.597% |  |
| C=C1C(C)(C)[C@@]2(Cl)C(Cl)[C@]1(Cl)C(Cl)(Cl)C2(Cl)Cl (stereo not given in full) | 2.86% |  |
| C=C(c1ccc(C(=O)O)cc1)c1cc2c(cc1C)C(C)(C)CCC2(C)C |  | inactive |
| NC1(c2ccc(-c3nc4ccn5c(=O)[nH]nc5c4cc3-c3ccccc3)cc2)CCC1 | -0.225% [at 35.3 µM] |  |
| CCCCCCCCC(C)=O | -5.18% |  |
| CC(=O)OC(OC(C)=O)c1ccc([N+](=O)[O-])o1 | -1.67% |  |
| [O]=[Zr] | -1.81% |  |
| c1ccc2c(c1)CCC2 | 1.69% |  |
| CSc1ccc2c(c1)N(CCC1CCCCN1C)c1ccccc1S2 (stereo not given) |  | inactive |
| CSc1c(Cl)c(Cl)c(Cl)c(Cl)c1Cl | -1.36% |  |
| CCN(CC)CCSC(=O)C(c1ccccc1)c1ccccc1 | 0.479% [at 35.3 µM] |  |
| CC(C)=C1CC[C@@H](C)CC1=O | 0.176% |  |
| CO[Si](CCCNCCNCCN)(OC)OC | -0.188% |  |
| Cc1cccc(C)c1NC(=O)CN1CCN(CCCC(c2ccc(F)cc2)c2ccc(F)cc2)CC1 | 0.563% [at 35.3 µM] |  |
| CCOB(OCC)OCC | -13.2% |  |
| CCC1(c2cnc[nH]2)Cc2ccccc2C1 | 4.26% [at 35.3 µM] |  |
| CCCCOC(=O)C(C)CC (stereo not given) | -8.63% |  |
| CCO[Si](C)(C)OCC | -0.369% |  |
| CCN(CC)c1ccc(N)cc1 | -11.1% |  |

| SMILES | cytotoxicity | Potency |
| --- | --- | --- |
| CCCCCCCCCCCCOC(=O)c1cc(O)c(O)c(O)c1 |  | inactive |
| Cc1ccc2ccc3cccc4ccc1c2c34 | 2.75% |  |
| Cn1cnc2ncnc(N)c21 | -5% [at 35.3 µM] |  |
| Nc1ncnc2c1ncn2[C@@H]1O[C@H](COP(=O)(O)O)[C@@H](O)[C@H]1O | -8.06% [at 35.3 µM] |  |
| CN(C)c1ccc(N=NS(=O)(=O)O)cc1 | -1.01% |  |
| Clc1ccc(C(Cn2ccnc2)OCc2c(Cl)cccc2Cl)c(Cl)c1 (stereo not given) | 11.4% [at 35.3 µM] |  |
| CC(C)(C)c1n[nH]c(=O)n(N)c1=O | -2.93% |  |
| C=CC(=O)OCCOCC(CC)(COCCOC(=O)C=C)COCCOC(=O)C=C | -1.74% |  |
| Cc1c(C)n(Cc2ccccc2)c2ccc(C(=O)OCCN(C)C)cc12 | 2.46% [at 35.3 µM] |  |
| OCCC(O)CO (stereo not given) | -0.0725% |  |
| N#CSCSc1nc2ccccc2s1 | 2.46% |  |
| NCCCCCCNCCCCCCN | -3.95% |  |
| CCOC(=O)CC(C)O (stereo not given) | -6.86% |  |
| CCOC(/C=C(\C)CCC=C(C)C)OCC | -12.6% |  |
| CCN=C1C=CC(=C(c2ccc(N(CC)CC)cc2)c2ccc(N(CC)CC)cc2)c2ccccc21 | -13.6% |  |
| CN(C)CCN1CCOCC1 | -0.862% |  |
| CCC(C)C(=O)OC (stereo not given) | -5.59% |  |
| CCCCOc1ccc(C(=O)CCN2CCCCC2)cc1 | 6.42% [at 35.3 µM] |  |
| CC1=C(/C=C/C(C)=C/C=C/C(C)=C/C(=O)Nc2ccc(O)cc2)C(C)(C)CCC1 |  | inactive |
| S=P(N1CC1)(N1CC1)N1CC1 | -4.02% |  |
